# According to PubChem BioAssay (NCATS):
# Inconclusive results are not listed. A number with no mark means an inactive call. The source made the active and inactive calls. Calls follow the shape of the dose curve; as a rule, active = well fitted cell-killing curve with a large enough effect; inconclusive = small, poorly fitted or top-dose-only effect, or effect the other way; inactive = flat fitted curve, though single readings scatter.
# Tested on: CAOV3
# Assay: Primary qHTS to identify gynecologic anti-cancer compounds using libraries of approved drugs and bioactive compounds (AID 1345084); also: nearly all actives have a fitted effect of over 55% in size
# Details: Gynecologic cancer cell panel viability, ATPlite luminescence, 48 h; series mostly up to 57.5 µM; activity change, negative = cytotoxicity: at the top concentration
# Method in brief: (§1)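 Cytotoxicity screen measuring ATP content by luciferase luminescence. Each compound is applied at five concentrations for 48 h at 37 C with 5% CO2.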
# % is scaled to controls: 0 for no effect and ±100 for the full control effect; potency is read from the fitted curve at half-maximal effect.
Compound,Potency,"activity change, negative = cytotoxicity"
Cc1ccc([N+](=O)[O-])[c]2c1[O][Hg]2,6.31 µM (active),
CC1Sc2c(C(=O)O)c(=O)c3cc(F)c(N4CCNCC4)cc3n21 (stereo unspecified),,-12.2%
OC(O)C(Cl)(Cl)Cl,,18.5%
CCCOC(=O)Cc1ccc(OCC(=O)N(CC)CC)c(OC)c1,,3.14%
COP(=O)(OC)C(O)C(Cl)(Cl)Cl (stereo unspecified),,0%
COCC(=O)N(c1c(C)cccc1C)C(C)C(=O)OC (stereo unspecified),,28.2%
C[C@@H]1CN(C2CCC(C#N)(c3ccc(F)cc3)CC2)CC[C@]1(C(=O)O)c1ccccc1 (stereo partly specified),,1.64%
O=C(O)c1nn(Cc2ccc(Cl)cc2Cl)c2ccccc12,,0%
Cc1ccc(N=CN(C)C=Nc2ccc(C)cc2C)c(C)c1,,-5.34%
COC(=O)C1=CCCN(C)C1,,21.7%
O=C(CCCN1CCC(n2c(=O)[nH]c3ccccc32)CC1)c1ccc(F)cc1,,5.35%
O=C1CN2CCOC2(c2ccccc2Cl)c2cc(Cl)ccc2N1 (stereo unspecified),,-5.3%
C[C@H]1CNCCc2ccc(Cl)cc21,,-10.4%
COc1cc(N)c(Cl)cc1C(=O)NC1CN2CCC1CC2 (stereo unspecified),,4.05%
C1CN2CCC1CC2,,2.65%
CN1C(=O)CN=C(c2ccccc2)c2cc([N+](=O)[O-])ccc21,,9.34%
O=C(CBr)Nc1ccc(Cl)cc1C(=O)c1ccccc1F,,12.2%
CCOC(=O)NC(O)C(Cl)(Cl)Cl (stereo unspecified),,-20.2%
CC(C)C(Br)C(=O)NC(N)=O (stereo unspecified),,13.4%

Compound,Potency,"activity change, negative = cytotoxicity"
COP(=O)(OC)OC=C(Cl)Cl,,1.32%
COc1cc(C[C@@H](C)N)c(OC)cc1Br,,-12.9% [at 116 µM]
ClCCCN1CCN(c2cccc(Cl)c2)CC1,,2.45%
CC(CC(C(N)=O)(c1ccccc1)c1ccccc1)N(C)C (stereo unspecified),,0.369%
Cc1nc2ccccc2c(=O)n1-c1ccccc1Cl,,1.14% [at 116 µM]
CCS(=O)(=O)C(C)(C)S(=O)(=O)CC,,0.233%
O=c1[nH]c2cc(Cl)ccc2n1C1CCNCC1,,16.8%
C[N+]1(CCC(C(N)=O)(c2ccccc2)c2ccccc2)CCCCC1,,4.58%
COP(=S)(OC)Oc1ccc(Sc2ccc(OP(=S)(OC)OC)cc2)cc1,,1.48%
NC(=O)OCCCc1ccccc1,,6.47%
CCOP(=S)(OCC)O/N=C(\C#N)c1ccccc1,,8.51%
CCN1CCCC1CNC(=O)C(O)(c1ccccc1)c1ccccc1 (stereo unspecified),,6.67%
CCC1(CC)C(=O)NC(=O)NC1=O,,4.83%
CC(C)(O)C(Cl)(Cl)Cl,,-15.1%
c1ccc2nc(N3CCNCC3)ccc2c1,,8.24%
CCOC(=O)C(c1c(O)c2ccccc2oc1=O)c1c(O)c2ccccc2oc1=O,,5.69%
CC(C)(C)OC(=O)c1ncn2c1[C@@H]1CCCN1C(=O)c1c(Br)cccc1-2,,0.516%
CC(C(O)c1ccccc1)N(C)C/C=C/c1ccccc1 (stereo unspecified),,-1.23%

# Tested on: CASKI
# Assay: as above
# Details: Gynecologic cancer cell panel viability, ATPlite luminescence, 48 h; series mostly up to 57.5 µM; activity change, negative = cytotoxicity: at the top concentration
# Method in brief: as §1
Compound,Potency,"activity change, negative = cytotoxicity"
Cc1ccc([N+](=O)[O-])[c]2c1[O][Hg]2,7.94 µM (active),
CC1Sc2c(C(=O)O)c(=O)c3cc(F)c(N4CCNCC4)cc3n21 (stereo unspecified),,3%
OC(O)C(Cl)(Cl)Cl,,5.26%
CCCOC(=O)Cc1ccc(OCC(=O)N(CC)CC)c(OC)c1,,-6.77% [at 25.3 µM]
COP(=O)(OC)C(O)C(Cl)(Cl)Cl (stereo unspecified),,-4.05%
COCC(=O)N(c1c(C)cccc1C)C(C)C(=O)OC (stereo unspecified),,1.52%
C[C@@H]1CN(C2CCC(C#N)(c3ccc(F)cc3)CC2)CC[C@]1(C(=O)O)c1ccccc1 (stereo partly specified),,8.58%
O=C(O)c1nn(Cc2ccc(Cl)cc2Cl)c2ccccc12,,-1.06%
Cc1ccc(N=CN(C)C=Nc2ccc(C)cc2C)c(C)c1,,-3.07%
COC(=O)C1=CCCN(C)C1,,-4.45%
O=C1CN2CCOC2(c2ccccc2Cl)c2cc(Cl)ccc2N1 (stereo unspecified),,4.78%
C[C@H]1CNCCc2ccc(Cl)cc21,,3.7%
COc1cc(N)c(Cl)cc1C(=O)NC1CN2CCC1CC2 (stereo unspecified),,10.3%
O=C(O)Cc1ccccc1,,-2.95%
C1CN2CCC1CC2,,1.25%
CN1C(=O)CN=C(c2ccccc2)c2cc([N+](=O)[O-])ccc21,,-6.2%
O=C(CBr)Nc1ccc(Cl)cc1C(=O)c1ccccc1F,,8.48%

Compound,Potency,"activity change, negative = cytotoxicity"
CCOC(=O)NC(O)C(Cl)(Cl)Cl (stereo unspecified),,-11.2%
CC(C)C(Br)C(=O)NC(N)=O (stereo unspecified),,3.2%
COP(=O)(OC)OC=C(Cl)Cl,,-5.13%
ClCCCN1CCN(c2cccc(Cl)c2)CC1,,0.105%
CC(CC(C(N)=O)(c1ccccc1)c1ccccc1)N(C)C (stereo unspecified),,-2.34%
CCS(=O)(=O)C(C)(C)S(=O)(=O)CC,,0.203%
C[N+]1(CCC(C(N)=O)(c2ccccc2)c2ccccc2)CCCCC1,,-8.55%
COP(=S)(OC)Oc1ccc(Sc2ccc(OP(=S)(OC)OC)cc2)cc1,,-1.91%
NC(=O)OCCCc1ccccc1,,1.28%
CCOP(=S)(OCC)O/N=C(\C#N)c1ccccc1,,-2.2%
CCN1CCCC1CNC(=O)C(O)(c1ccccc1)c1ccccc1 (stereo unspecified),,-3.21%
CCC1(CC)C(=O)NC(=O)NC1=O,,-6.79%
CC(C)(O)C(Cl)(Cl)Cl,,1.51%
c1ccc2nc(N3CCNCC3)ccc2c1,,-3.31%
CCOC(=O)C(c1c(O)c2ccccc2oc1=O)c1c(O)c2ccccc2oc1=O,,9.06%
CC(C)(C)OC(=O)c1ncn2c1[C@@H]1CCCN1C(=O)c1c(Br)cccc1-2,,15.2%
CC(C(O)c1ccccc1)N(C)C/C=C/c1ccccc1 (stereo unspecified),,-2.41%
